Bioassay records (PubChem)
In the library only some 14% were active in any assay of this set; here they are far more common.
USP30 block – blocks human USP30 ubiquitin-rhodamine cleavage; purified USP30, Ub-rhodamine cleavage fluorescence; inhibition, % at 25 µM; actives 5.3% (n = 47,000); AID 1645860
USP17 inh – human USP17-like deubiquitinase inhibition; actives 6.5% (n = 47,000); purified USP17, Ub-rhodamine cleavage fluorescence, 3 h; inhibition, % at 50 µM; AID 1645855; A8MUK1
USP8 block – human USP8 deubiquitinase inhibition; P40818; purified USP8, Ub-rhodamine cleavage fluorescence, 30 min; inhibition, % at 20 µM; actives 4.2% (n = 47,000); AID 1645853
USP10 inh – human USP10 deubiquitinase inhibition; Q14694; purified USP10, Ub-rhodamine fluorescence, 60 min; inhibition, % at 20 µM; actives 1.1% (n = 47,000); AID 1645856
USP28 block – inhibitors of human USP28 deubiquitinase; AID 1645857; inhibition, % at 25 µM; purified USP28, Ub-rhodamine cleavage fluorescence, 30 min; actives 3% (n = 47,000)
Target sequence (Q96RU2 whole entry, looked up): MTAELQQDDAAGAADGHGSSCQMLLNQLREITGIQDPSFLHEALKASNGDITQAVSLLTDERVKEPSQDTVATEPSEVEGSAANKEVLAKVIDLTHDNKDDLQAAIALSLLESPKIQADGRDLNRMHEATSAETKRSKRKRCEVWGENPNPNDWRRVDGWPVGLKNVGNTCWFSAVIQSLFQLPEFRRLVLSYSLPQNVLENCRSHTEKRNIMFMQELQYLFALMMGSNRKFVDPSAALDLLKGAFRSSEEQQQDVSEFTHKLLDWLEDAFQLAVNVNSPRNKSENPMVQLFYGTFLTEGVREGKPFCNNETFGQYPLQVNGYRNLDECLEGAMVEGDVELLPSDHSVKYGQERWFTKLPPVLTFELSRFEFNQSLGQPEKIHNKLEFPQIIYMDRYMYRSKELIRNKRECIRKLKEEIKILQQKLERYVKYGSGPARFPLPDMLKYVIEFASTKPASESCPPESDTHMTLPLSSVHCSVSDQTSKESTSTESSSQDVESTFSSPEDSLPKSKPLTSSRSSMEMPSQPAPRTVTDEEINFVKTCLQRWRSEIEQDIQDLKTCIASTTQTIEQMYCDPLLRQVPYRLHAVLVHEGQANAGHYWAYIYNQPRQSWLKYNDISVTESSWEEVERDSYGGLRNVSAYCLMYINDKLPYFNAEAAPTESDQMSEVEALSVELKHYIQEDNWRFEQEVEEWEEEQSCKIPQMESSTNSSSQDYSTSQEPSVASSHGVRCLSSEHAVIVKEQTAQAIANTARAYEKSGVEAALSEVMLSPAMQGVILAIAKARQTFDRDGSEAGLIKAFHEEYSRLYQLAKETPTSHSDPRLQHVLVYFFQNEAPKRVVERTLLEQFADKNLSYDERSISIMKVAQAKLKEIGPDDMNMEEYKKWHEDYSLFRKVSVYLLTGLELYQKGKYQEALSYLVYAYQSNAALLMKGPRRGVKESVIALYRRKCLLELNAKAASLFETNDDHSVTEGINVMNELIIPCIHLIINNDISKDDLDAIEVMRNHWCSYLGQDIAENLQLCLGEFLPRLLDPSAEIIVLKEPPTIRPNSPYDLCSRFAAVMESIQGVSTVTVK
Numbers stand for hits; i = inactive; nt = no result given. No stated cut-off is given here; in the data, active means inhibition above about 30%; inactive means the rest.

SMILES | USP30 block | USP17 inh | USP8 block | USP10 inh | USP28 block
CNc1nc2c(c(=O)n1C)CN(C(=O)Nc1cccc3ccccc13)CC2 | i | 71.2 | 90.3 | i | 43.3
CN(C(=O)c1cccnc1-c1nc2ccccc2s1)c1ccccc1 | i | i | i | i | i
Cc1ccc(C(=O)NCc2ccc(C(=O)Nc3ccccc3C)o2)cc1 | i | i | i | i | i
Cc1nc(-c2ccccc2)n(Cc2ccc(F)cc2)c(=O)c1CCO | i | nt | i | i | 33
CCOc1ccc(S(=O)(=O)N(CC(=O)NC2CCCCCC2)c2ccccc2)cc1 | i | i | i | i | i
CC1(c2nccs2)CCN(C(=O)c2ccc3n[nH]nc3c2)CC1 | i | i | i | i | i
CN(C)c1cccc(C(=O)NCC2(c3ccccc3)CCC2)c1 | i | i | i | i | i
O=C1NCc2ccccc2CC12CCN(Cc1cccc3ccccc13)C2 (centres undefined) | 32 | i | i | i | i
CCc1nc(N2CCCC2=O)sc1C(=O)Nc1ccccc1 | i | nt | i | i | i
COc1ccccc1CC(=O)N1CCC(c2nn(CCN)c3nccnc23)C1 (centres undefined) | 35 | i | i | i | i
Cc1ccc(-c2nc3c(c(=O)c4ccccc4n3C)c(=O)n2C2CCCCC2)cc1 | i | i | i | i | i
O=C1OC[C@@H]2CCN(Cc3cccnc3)C[C@H]2N1Cc1ccccc1 | i | i | i | i | i
c1ccc(-n2nnc(-c3noc(-c4ccccn4)n3)c2-c2ccncc2)cc1 | i | 63.5 | 32.1 | i | i
CC(=O)c1sc(NCc2ccc(C)cc2)nc1C | i | i | i | i | 50
CSc1nc2ncc3c(=O)n(CCN4CCOCC4)ccc3n2n1 | i | i | i | i | i
Cc1ccc(NC(=O)C2C3C=CC4(O3)C2C(=O)N(C2CCCCCC2)C4C(=O)NC2CCCCC2)cc1Cl (centres undefined) | i | 48.8 | i | i | i
CC(C)(C)c1nn(-c2ccccc2)c2[nH]c(=O)c(CNCc3ccco3)cc12 | i | i | 38.9 | i | i
CC(C)CNC(=O)c1cc(=O)[nH]c2ccc(S(=O)(=O)Nc3ccc(F)cc3)cc12 | i | 36 | i | i | i
Cc1c(CC(=O)NC2CC2)c(=O)oc2cc3c(cc12)CCC1(CCCCC1)O3 | i | i | i | i | i
CCc1noc(C)c1C(=O)N1CCCCC1c1cc(=O)n2ccnc2[nH]1 (centres undefined) | i | i | i | i | i
COc1ccc(OCC(=O)NCCC2=CCCCC2)c([N+](=O)[O-])c1 | i | i | i | i | i
CC(=O)c1cccc(NC(=O)C2c3ccccc3C(=O)N(C3CCCC3)C23CCCCC3)c1 (centres undefined) | i | i | 65 | i | i
CC(C)=CCC/C(C)=C/CCC(C)(O)C1Cc2c(c3ccccc3[n+]([O-])c2C)O1 (centres undefined) | 30 | i | i | i | i
Cc1ccc(-n2nnnc2-c2cnc(C)nc2-c2ccc(Cl)cc2)cc1 | i | i | i | i | i
O=C(NC1CCCC1)c1cc(-c2cccnc2)n(-c2ccccc2)n1 | 32.5 | i | i | i | i
SMILES | USP30 block | USP17 inh | USP8 block | USP10 inh | USP28 block
Cc1cc(C)nc(SCCn2c(N3CCC(Cc4ccccc4)CC3)nc3c2c(=O)n(C)c(=O)n3C)n1 | 56 | 41 | i | i | i
CC(=O)O[C@@H](C/C=C(\C)C(=O)O)[C@@H](C)[C@H]1C[C@H](OC(C)=O)[C@@]2(C)C3=CC[C@H]4C(C)(C)[C@H](O)CC[C@]4(C)C3=CC[C@]12C | 62.3 | 55.8 | i | 52.0 | 45.4
O=C(Nc1ccc2c(c1)OCCO2)C1=CCN(Cc2ccccc2F)CC1 | i | i | i | i | 40
O=C(O)C1CCN(Cc2c(-c3ccco3)nc3ccc(Cl)cn23)CC1 | i | i | i | i | i
CC(Nc1ccc(Oc2ccccc2)cc1)C(=O)Nc1ccc2c(c1)OCCO2 (centres undefined) | i | i | i | i | i
COc1cccc(CNC(=O)CCN2C(=O)c3cccnc3Sc3ccccc32)c1 | i | i | i | i | i
COc1ccccc1NC(=O)c1[nH]nc2c1COc1ccccc1-2 | i | i | i | i | i
COc1cc(CN(C(=O)c2oc3cc(C)ccc3c2C)c2ccccn2)cc(OC)c1OC | i | i | 32 | i | i
CCC(C)c1ccc(O[C@@H]2O[C@@H]3COC(c4ccccc4)O[C@H]3[C@H](O)[C@H]2NC(C)=O)cc1 (some centres undefined) | 81.5 | 40.4 | i | i | 34.0
O=C(CNc1ccc(F)cc1F)Nc1ccc2c(c1)OC(F)(F)O2 | i | i | i | i | 49
O=C(NC1CCS(=O)(=O)C1)c1ccc(N2CCC(Cc3ccccc3)CC2)nn1 (centres undefined) | i | 53 | i | i | i
CC(=O)c1ccc(NC(=O)CSc2nc(-c3ccccc3)nc3c2COC(C)(C)C3)cc1 | i | i | i | 34 | i
O=C(Cc1cccc(Cl)c1)Nc1cc(-c2ccccn2)no1 | i | i | i | i | i
Cn1cc(-c2cnc(-c3cccc(F)c3)nc2)cc1C(=O)NCc1cccnc1 | i | 51.5 | i | i | i
O=C(CCC(=O)N1CCN(C(=O)c2cnn3ccccc23)CC1)c1ccccc1 | i | i | i | i | i
Clc1ccc2nc(NC3=NCN(CCc4ccccc4)CN3)nc(-c3ccccc3)c2c1 | 37.8 | i | i | i | i
COc1cc2c(cc1OC)C(COc1cc(C)cc(C)c1)NCC2 (centres undefined) | i | i | 64.9 | i | i
O=C(CCCc1c[nH]c2ccccc12)N1CCN(C(=O)c2ccc(Cl)cc2Cl)CC1 | i | i | i | i | i
Cc1ccc(C(=O)NCc2ccc(C(=O)Nc3cccc(C)c3)o2)cc1 | 44 | 60 | i | i | i
COc1ccc(-c2nnn(CC(=O)NCCc3ccccc3)n2)cc1OC | i | 47.2 | i | i | i
CCCc1cc(=O)n2[nH]c(-c3ccccc3)cc2n1 | i | i | i | i | i
Cc1ccc(S(=O)(=O)c2cnc3ccc(C)cc3c2Nc2ccc(C)c(C)c2)cc1 | i | i | i | i | i
O=C(Nc1ccccc1)c1sc(-c2ccccc2)nc1-c1ccccc1 | i | i | i | i | i
Cc1ccc(-c2nc(NC(=O)c3ccccn3)sc2C)cc1 | i | i | i | i | i
O=C(Oc1ccc(-c2csnn2)cc1)C1CC1 | i | nt | i | i | i
SMILES | USP30 block | USP17 inh | USP8 block | USP10 inh | USP28 block
Cc1ccc(NC(=O)CC2Nc3ccccc3NC2=O)cc1[N+](=O)[O-] (centres undefined) | 49 | 41 | 66 | i | i
Cc1cc(-c2ccc(S(=O)(=O)NCCc3ccccc3)s2)on1 | 35.3 | i | i | i | i
O=C(CSc1nc2[nH]ncc2c(=O)n1-c1cccc(C(F)(F)F)c1)NCc1ccccc1 | i | i | i | i | i
CCN1CCN(CC(=O)NCCc2ccc(OC)c(OC)c2)CC1 | i | i | i | i | i
c1csc(-c2nc(NCC3CCCO3)c3ccccc3n2)c1 (centres undefined) | i | 31 | i | i | i
Cc1ccc(C)c(C2CC(=O)Nc3c2c(C)nn3-c2nc3ccccc3s2)c1 (centres undefined) | i | i | i | i | i
COc1ccc(-n2nnnc2-c2c[nH]c3c(F)cc(F)cc23)cc1 | i | i | 31 | i | i
COc1cc2c(cc1OC)[C@H](C)N(CC1C(=O)O[C@@]34[C@H]1CC[C@@H](C)[C@@H]3CC[C@@]1(C)O[C@@H]41)CC2 (some centres undefined) | i | i | 50 | i | i
